Target: PUM1 PUF domain R1-YRR (Homo sapiens, UniProt Q14671 828-1176, S863Y;Q867R)
Experiment: yeast three-hybrid, YBZ-1, SC-Leu-His + 0.5 mM 3-AT, 4 days
Details: tags: N-Gal4 AD-HA kept; label: inside an RPR1-promoter hybrid RNA with tandem MS2 sites; ssRNA
Summary of the method: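 Pumilio-1 PUF domain libraries, randomized at the three base-contacting residues of each repeat, were co-expressed with matching RNA elements from a centromeric plasmid in strain YBZ-1, which carries a LexA–MS2 coat fusion and a HIS3 reporter. Transformants grew for four days on SC-Leu (input) or on SC-Leu-His + 0.5 mM 3-AT (selection), and the repeat regions were PCR-amplified and Illumina-sequenced. The interaction score is the log change in variant frequency from input to selection. That logarithm is base 2, with a pseudocount of 1 where a variant was absent.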

Sequence of PUM1 PUF domain R1-YRR (Q14671 828-1176 S863Y/Q867R): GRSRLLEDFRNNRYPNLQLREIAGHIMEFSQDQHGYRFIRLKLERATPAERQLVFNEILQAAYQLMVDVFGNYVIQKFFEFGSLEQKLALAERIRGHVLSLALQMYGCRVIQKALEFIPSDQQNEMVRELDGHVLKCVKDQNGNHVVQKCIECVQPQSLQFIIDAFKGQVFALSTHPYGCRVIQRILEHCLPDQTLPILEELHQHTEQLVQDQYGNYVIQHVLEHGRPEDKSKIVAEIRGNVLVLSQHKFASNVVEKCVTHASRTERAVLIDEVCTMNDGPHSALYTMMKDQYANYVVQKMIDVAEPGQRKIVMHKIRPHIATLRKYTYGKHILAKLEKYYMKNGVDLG

Going from “GGCUAGAACUAGUGGAUCCCCCGGCGCCCGGCGGCUCGAGCCCGGGUAAGUGUAAAUGGUCUGCAUGCCGCCGGGCGCCAUGCCUGCAGGUCGACUCUAGAAAACAUG” to “GGCUAGAACUAGUGGAUCCCCCGGCGCCCGGCGGCUCGAGCCCGGGUAAGUGUAAAUCGUCUGCAUGCCGCCGGGCGCCAUGCCUGCAGGUCGACUCUAGAAAACAUG”, the binding signal rises from 4.42 log2 enrichment (interaction score) to 7.93 log2 enrichment (interaction score).

For “GGCUAGAACUAGUGGAUCCCCCGGCGCCCGGCGGCUCGAGCCCGGGUAAGUGUAAAUUGUCUGCAUGCCGCCGGGCGCCAUGCCUGCAGGUCGACUCUAGAAAACAUG”, the binding signal was 8.31 log2 enrichment (interaction score).

— article PMC8384837, “Expanding the binding specificity for RNA recognition by a PUF domain”
